These results are taken from PubChem BioAssay AID623939 (Vanderbilt Specialized Chemistry Center, 2012).

Activity calls are given as the source filed them.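 Rule for the calls: active = a compound whose calcium signal at the M5 receptor changes in step with its dose; inactive = the rest.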

For this test, the target named is Muscarinic acetylcholine receptor M5 (Homo sapiens) (UniProt P08912). Description: human M5 muscarinic receptor PAM counter-screen, SAR follow-up, selectivity assay for M4 PAM optimization project, CHO cells, Fluo-4 calcium, ACh EC20 (AID 623939). As to conditions: CHO hM5 cells, ACh EC20 potentiation; series mostly up to 30 µM. On the technique in general: Counterscreens check selectivity or assay interference.
Chain of Muscarinic acetylcholine receptor M5 (Homo sapiens) (P08912 whole entry, looked up): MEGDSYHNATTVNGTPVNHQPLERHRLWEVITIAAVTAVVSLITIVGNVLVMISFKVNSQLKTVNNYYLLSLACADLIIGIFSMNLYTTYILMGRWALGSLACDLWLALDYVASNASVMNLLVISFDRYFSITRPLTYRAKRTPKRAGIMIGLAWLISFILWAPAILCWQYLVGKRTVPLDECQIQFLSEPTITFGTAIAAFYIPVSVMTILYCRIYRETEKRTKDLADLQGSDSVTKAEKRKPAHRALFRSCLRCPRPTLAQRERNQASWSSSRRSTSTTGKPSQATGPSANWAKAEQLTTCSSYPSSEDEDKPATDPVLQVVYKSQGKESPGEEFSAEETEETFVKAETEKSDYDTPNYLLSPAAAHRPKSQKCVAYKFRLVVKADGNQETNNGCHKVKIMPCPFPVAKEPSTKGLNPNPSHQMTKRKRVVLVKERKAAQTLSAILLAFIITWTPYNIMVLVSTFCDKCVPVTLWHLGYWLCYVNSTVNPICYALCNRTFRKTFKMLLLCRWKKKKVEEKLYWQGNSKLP
`Cc1nc2sc(C(=O)NCc3ccncn3)c(N)c2c(C)c1Cl`: the outcome was inactive.

As for `Cc1nc2sc(C(=O)NCc3ccncc3)c(N)c2c(C)c1Cl`, the result was inactive.

On to `Cc1nc2sc(C(=O)NCCc3ccncc3)c(N)c2c(C)c1Cl`, for which the outcome was inactive.

For `COc1ccc(C)c2sc(NC(=O)c3ccncc3)nc12`, the outcome was inactive.

Regarding `Cc1nc2sc(C(=O)NCc3cccc(F)c3F)c(N)c2c(C)c1Cl`, the result was inactive.

As to `Cc1nc2sc(C(=O)NC3CC3)c(N)c2c(C)c1Cl`, the outcome was inactive.

For the compound `Cc1nc2sc(C(=O)NCc3ccccc3)c(N)c2c(C)c1Cl`, the result was inactive.

Take `Cc1nc2sc(C(=O)NCc3ccc4c(c3)OCO4)c(N)c2c(C)c1Cl`: the outcome was inactive.

Consider `Cc1nc2sc(C(=O)NCc3cccnc3)c(N)c2c(C)c1Cl`, for which the outcome was inactive.

In the case of `Cc1nc2sc(C(=O)NCc3nccs3)c(N)c2c(C)c1Cl`, the outcome was inactive.
